Source: PubChem (several laboratories)
GASC-1 inh = inhibitors of GASC-1 histone demethylase, primary screen, biochemical, fluorescence, DELFIA europium | GST-JMJD2C(1-420) H3K9me3 demethylation | 330,000 compounds, 0.069% hits | Lysine-specific demethylase 4C (Homo sapiens), Q9H3R0 | inhibition, % at 2.35 µM;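 active = more than half of a compound's replicate wells show inhibition beyond 50%, single wells judged on their own value; inconclusive = some, but no more than half, of replicates pass 50% inhibition; inactive = no replicate passes 50% inhibition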;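 note: signal counts dimethyl H3K9 product captured on neutravidin plate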
Target sequence (Q9H3R0 1-420 limits assumed): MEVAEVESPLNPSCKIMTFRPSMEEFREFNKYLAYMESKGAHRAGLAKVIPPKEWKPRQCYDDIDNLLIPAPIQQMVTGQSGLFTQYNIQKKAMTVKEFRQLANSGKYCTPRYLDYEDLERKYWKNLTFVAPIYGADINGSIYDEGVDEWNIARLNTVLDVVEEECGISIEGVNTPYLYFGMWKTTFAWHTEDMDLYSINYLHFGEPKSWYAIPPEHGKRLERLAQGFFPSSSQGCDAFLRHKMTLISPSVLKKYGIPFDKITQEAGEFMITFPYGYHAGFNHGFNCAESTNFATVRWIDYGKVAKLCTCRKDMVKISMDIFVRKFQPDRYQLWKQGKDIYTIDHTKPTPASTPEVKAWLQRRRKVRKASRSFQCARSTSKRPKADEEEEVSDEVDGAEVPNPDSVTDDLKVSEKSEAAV
HDAC3 inhib = HDAC3 deacetylase inhibitors, primary screen, biochemical, fluorescence, cell-free homogeneous; Histone deacetylase 3 (Homo sapiens), O15379; recombinant HDAC3, fluorogenic peptide/trypsin coupled; inhibition, % at 8.3 µM; 320,000 compounds, 0.15% hits; in the data active = inhibition above about 26%, passing the limit was not always enough; inconclusive = no clear call, values can overlap the other calls
Target sequence (O15379 whole entry, looked up): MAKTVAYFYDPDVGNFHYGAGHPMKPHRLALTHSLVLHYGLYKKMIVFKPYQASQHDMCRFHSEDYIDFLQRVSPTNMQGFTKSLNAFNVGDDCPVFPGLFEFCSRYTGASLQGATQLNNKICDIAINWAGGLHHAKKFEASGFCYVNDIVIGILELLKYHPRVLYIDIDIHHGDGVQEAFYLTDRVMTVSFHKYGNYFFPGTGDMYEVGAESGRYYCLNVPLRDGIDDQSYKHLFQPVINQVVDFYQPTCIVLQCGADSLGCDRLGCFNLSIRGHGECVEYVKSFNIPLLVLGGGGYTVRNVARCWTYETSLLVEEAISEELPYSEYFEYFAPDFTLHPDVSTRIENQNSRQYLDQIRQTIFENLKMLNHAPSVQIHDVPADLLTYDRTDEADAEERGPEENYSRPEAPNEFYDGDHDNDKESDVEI
Efflux pump inh = inhibitors of Candida efflux pumps in yeast, primary screen, S. cerevisiae, Nile Red, multiplex; S. cerevisiae Candida pump triplex; inhibition, % at 10 µM; 330,000 compounds, 0.44% hits;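 active = plate passing quality check with inhibition over a set limit, or well fluorescence over plate mean plus 4 SD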;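 note: Nile Red retained in pooled yeast measured as flow cytometry median fluorescence; higher means more Nile Red kept so more efflux inhibition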
PolyA inhibitor = polyadenylation inhibitors in yeast reporter cells, primary screen, luminescence, S. cerevisiae; S. cerevisiae SKY197-pL101 polyadenylation reporter, beta-gal luminescence; efflux-impaired pdr1/pdr3 knockout yeast; score 100 = 6 SD above DMSO; activity score, % at 12 µM; 300,000 compounds, 0.02% hits; AID 1875, 2009;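 active = lowest replicate activity score at least 50, where 100 means six control SD above control mean; inconclusive = lowest score under 50 but half or more replicates reach 50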;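 note: yeast exposed to compound for 9 h at 30 °C; higher score means more reporter readthrough which indicates perturbed polyadenylation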
NALP1 inh = NALP1 inflammasome inhibitors in reconstituted yeast, colorimetric, S. cerevisiae, triplicate retest; S. cerevisiae NALP1/ASC/caspase-1 growth, X-gal OD620, 72 h; inhibition, % at 10 µM; 280,000 compounds, 0.61% hits; AID 2071, 2009; in the data active = inhibition mostly above about 24%, no sharp cut-off; inactive = mostly below about 32%
NALP3 yeast inh = NALP3 inflammasome inhibitors in reconstituted yeast, primary screen, luminescence, uHTS; 330,000 compounds, 0.39% hits; Yeast reconstituted NLRP3/ASC/caspase-1, beta-gal luminescence, 24 h; inhibition, % at 10 µM; AID 2825, 2010;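 active = inhibition of 50% or more; inactive = inhibition below 50%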
Cmpd fluor yeast = flagged as fluorescent in efflux inhibitor counter-screen; fluorescence ratio to DMSO, % at 10 µM; S. cerevisiae AD/pABC3, compound fluorescence, flow cytometry; 1,700 compounds, 4% hits; shares compounds with Efflux pump inh; AID 588517;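 active = fluorescence ratio to DMSO above its plate's cutoff, the plate mean ratio plus 5 SD, cut at about 210% in these data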;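 note: unstained yeast with no Nile Red so the signal is compound autofluorescence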
CaMdr1 efflux inh = inhibitors of Candida albicans Mdr1 efflux, confirmation, flow cytometry, singleplex, Cherry Pick1 set. shares compounds with Efflux pump inh. S. cerevisiae AD/CaMDR1, Nile Red efflux. inhibition, % at 10 µM. 1,700 compounds, 1% hits. AID 588518, 2011; in the data active = inhibition above about 26%;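 note: higher means more Nile Red retained so more efflux inhibition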
Cdr2 pump inh = inhibitors of Candida albicans Cdr2 efflux pump, confirmation, S. cerevisiae AD/CaCDR2, flow cytometry, cherry pick 1, singleplex | shares compounds with Efflux pump inh | Nile Red retention | Nile Red retention ratio vs DMSO, % at 10 µM | 1,700 compounds, 4% hits | AID 588520, 2011; in the data active = Nile Red retention ratio vs DMSO above about 190%;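 note: higher ratio means more blocking of Cdr2 efflux of the dye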
Cdr1 pump inh = inhibitors of Candida albicans Cdr1 efflux pump, confirmation, S. cerevisiae AD/CaCDR1, flow cytometry, cherry pick 1, singleplex. inhibition, % at 10 µM. Nile Red efflux. 1,700 compounds, 1% hits. shares compounds with Efflux pump inh;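 active = inhibition above the screen-wide mean plus twice its standard deviation, cut at about 32% in these data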
A number is an active result; 0 = inactive; ? = inconclusive; - = no result given; ! = repeats disagree. In the library only some 1.5% were active in any assay of this set; here they are far more common.

SMILES | GASC-1 inh | HDAC3 inhib | Efflux pump inh | PolyA inhibitor | NALP1 inh | NALP3 yeast inh | Cmpd fluor yeast | CaMdr1 efflux inh | Cdr2 pump inh | Cdr1 pump inh
COC(=O)C1=C(C)NC(=O)NC1c1ccc([N+](=O)[O-])o1 (centres undefined) | 0 | 0 | 0 | 0 | 0 | 0 | - | - | - | -
CN1CCN(c2ccc(-c3cccc(NC(=O)COc4ccc(Cl)cc4Cl)c3)nn2)CC1 | 0 | 0 | 0 | 0 | - | 0 | - | - | - | -
O=C(CN1CCCc2ccccc21)N/N=C/c1c(O)ccc2ccccc12 | 0 | 0 | 13 | 0 | 0 | 0 | 0 | 0 | 0 | 0
CC(C)(C)OC(=O)NCc1ccc(NC(=O)c2nc[nH]c2C(=O)NCCCCCCNC(=O)c2[nH]cnc2C(=O)Nc2ccc(CNC(=O)OC(C)(C)C)cc2)cc1 | 0 | 0 | 1.8 | - | - | 0 | 0 | 0 | 0 | 0
CC(=O)Oc1cccc(/C=c2\sc3nc(-c4ccco4)nn3c2=O)c1 | 0 | 0 | 0 | 0 | 0 | 0 | 0 | 0 | 0 | 0
COc1ccc(N(C(=O)c2ccc(S(=O)(=O)N3CCCC3)cc2)C2C=CS(=O)(=O)C2)cc1 (centres undefined) | 0 | 0 | 0 | 0 | 0 | 0 | - | - | - | -
CC(=O)N/C(=C\c1ccccc1)C(=O)OCc1ccccc1 | 0 | 0 | 1.5 | 0 | 0 | 0 | 0 | 0 | 0 | 0
COc1ccc(OC)c(NC(=O)NNC(=O)c2cc3occc3[nH]2)c1 | 0 | 0 | 1.2 | 0 | 0 | 0 | 0 | 0 | 0 | 0
Cc1cc(=O)[nH]c2c1c(C)nn2-c1ccccc1 | 0 | 0 | 0 | 0 | 0 | 0 | - | - | - | -
O=S(=O)(Nc1ccc(-n2cnnn2)cc1)c1ccc(Cl)s1 | - | - | 0 | - | - | 0 | - | - | - | -
COc1ccc(Cn2c(=O)c3[nH]cnc3n(-c3ccccc3C)c2=O)cc1 | 0 | - | 0.8 | 0 | 0 | 0 | 0 | 0 | 0 | 0
CCn1c(SCC(=O)c2ccc(C)cc2)nnc1-c1ccncc1 | 0 | 0 | 8.2 | 0 | 0 | 0 | 0 | 0 | 0 | 0
Cc1ccc(-c2c3c([nH]c(=S)c2C#N)CCCC3)o1 | 0 | 0 | 0.6 | 0 | 0 | 0 | 0 | 0 | 0 | 0
CC(C)Cc1nnc(NS(=O)(=O)Cc2ccccc2)s1 | 0 | 0 | 9.0 | 0 | 44 | 0 | 0 | 0 | 0 | 0
COc1cc(OC)c(C2C(C(=O)Nc3ccc(C)cc3C)=C(C)Nc3ncnn32)cc1OC (centres undefined) | 0 | 0 | 0.8 | 0 | 0 | 0 | 0 | 0 | 0 | 0
Cc1oc2c(C)c(O)ccc2c(=O)c1-c1cnn(-c2ccccc2)c1 | 0 | 0 | 0 | 0 | 0 | 0 | - | - | - | -
CCOC(=O)N1CCN(S(=O)(=O)N2CCCC(C(=O)NCCCN3CC(C)CC(C)C3)C2)CC1 (centres undefined) | 0 | 0 | 0 | 0 | 0 | 0 | - | - | - | -
CCN(CCO)Cc1csc2cc(C)ccc12 | 0 | 0 | 7.5 | 0 | 0 | 0 | 0 | 0 | 0 | 0
O=C(O)CC/C(=N\NC(=O)c1ccccc1Br)c1ccccc1 | 0 | 0 | 18.0 | 0 | 0 | 0 | 0 | 0 | 0 | 0
Cc1ccc(CNC(=O)CCCn2nc(C)c3c(C)n(-c4ccccc4)nc3c2=O)cc1 | 0 | 0 | 0 | 0 | 0 | 0 | 0 | 0 | 0 | 0
CC(=O)NCCOc1nc(N(C)C)nc(N2CCOCC2)n1 | 0 | 0 | 0.5 | 0 | 0 | 0 | 0 | 0 | 0 | 0
COc1cc(C(=O)NCC2(N(C)C)CCCCC2)ccc1OCc1ccccc1 | 0 | 0 | 0 | 0 | 0 | 0 | - | - | - | -
C[C@H](CO)N1C[C@H](C)[C@@H](CN(C)Cc2ccncc2)Oc2ccc(NC(=O)Cn3cnnn3)cc2C1=O | 0 | 0 | 0 | - | - | 0 | - | - | - | -
O=C(Cc1cc(=O)[nH][nH]1)N/N=C/c1cccc(Cl)c1Cl | ? | 0 | 19! | 0 | 0 | 0 | 0 | 0 | 0 | 0
Nc1cc(Nc2ccccc2)c2nonc2c1[N+](=O)[O-] | 0 | 0 | 1.4 | 0 | 0 | 0 | 0 | 0 | 0 | 0
SMILES | GASC-1 inh | HDAC3 inhib | Efflux pump inh | PolyA inhibitor | NALP1 inh | NALP3 yeast inh | Cmpd fluor yeast | CaMdr1 efflux inh | Cdr2 pump inh | Cdr1 pump inh
CCC(C)c1ccccc1N1CC(C(=O)NCCCn2nc(C)cc2C)CC1=O (centres undefined) | 0 | 0 | 0 | - | - | 0 | - | - | - | -
Cc1cc(NS(=O)(=O)c2ccc(NC(=O)CCN3C(=O)c4ccccc4C3=O)cc2)no1 | 0 | 0 | 0.9 | 0 | - | 0 | 0 | 0 | 0 | 0
CC(=O)OCCn1c(C)[n+](CCOC(C)=O)c2cc(Cl)c(Cl)cc21 | 0 | 0 | 0 | 0 | 0 | 0 | - | - | - | -
COC(=O)c1ccc(S(=O)(=O)NCc2ccc(OC)cc2)n1C | 0 | 0 | 2.5 | 0 | 0 | 0 | 0 | 0 | 0 | 0
O=c1c2ccccc2nnn1Cc1cccc2ccccc12 | 0 | 0 | 0 | 0 | 0 | 0 | - | - | - | -
O=C(NCc1ccco1)/C(=C/C=C\c1ccccc1)NC(=O)c1ccc(Br)o1 | 0 | 0 | 7.6 | 0 | 0 | 0 | 0 | 0 | 0 | 0
CC1(C)CC(NCCN2CCN(C3=CC(=C(C#N)C#N)CC(C)(C)C3)CC2)=CC(=C(C#N)C#N)C1 | 0 | 0 | 0 | 0 | 0 | 0 | - | - | - | -
Cc1cccc(C(C)C)c1NC(=O)Cc1ccc(S(=O)(=O)N2CCOCC2)s1 | 0 | 0 | 0.5 | 0 | - | 0 | 285.2 | 0 | 0 | 0
CC(C)Cc1nnc(NC(=O)CCC(=O)NC2CCCCCCC2)s1 | 0 | 0 | 0 | 0 | 0 | 0 | - | - | - | -
N#CCCN1CCN(Cc2ccccc2)CCC1=O | 0 | 0 | 0 | 0 | 0 | 0 | - | - | - | -
O=C(CN1CCN(c2ncc(C(F)(F)F)cc2Cl)CC1)N1CCN(c2ncc(C(F)(F)F)cc2Cl)CC1 | 0 | 0 | 0.8 | 0 | 0 | 0 | 0 | 0 | 0 | 0
O=C(NCCCN1CCCC1=O)c1cccc(S(=O)(=O)Nc2ccc(Br)cc2)c1 | 0 | 0 | 0 | 0 | - | 0 | - | - | - | -
CN1CCN(C2=CC3=CC(=C(C#N)C#N)CCC3CC2)CC1 (centres undefined) | - | - | - | - | 0 | - | 0 | 0 | 242.9 | 0
COc1ccccc1N(CC(O)CN1CCCC1)S(=O)(=O)c1ccccc1 (centres undefined) | - | 0 | 0 | 0 | 0 | 0 | - | - | - | -
Cc1cc(C)n(CC(=O)N/N=C/c2cc([N+](=O)[O-])ccc2O)n1 | 0 | 0 | 18.9 | 0 | 0 | 0 | 0 | 0 | 0 | 0
COc1ccc2nc(-c3ccco3)c(-c3ccco3)nc2c1 | ? | 0 | 0 | 0 | 0 | 0 | - | - | - | -
